Counter-ions that a name gives are not always drawn.
What follows are compounds tested on Danio rerio larvae (5 dpf) (assay: activity during first hour (no stimuli), difference vs DMSO (percentage points (treated minus DMSO)); higher = more of the behaviour than the DMSO vehicle control). Conditions: 10 µM; exposure time: 3 h pre-incubation + 3 h imaging.
Protocol: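 5-dpf wild-type zebrafish larvae were imaged in 96-well plates. They were treated with 190 Tocris FDA-approved drugs at 10 µM (1 µl/ml DMSO) for 3 h before and 3 h during imaging at 28.5 °C, 48 larvae per drug. Automated image analysis gave % time moving and optomotor responses. Values are drug group mean minus DMSO vehicle mean (n=844), in percentage points, for 10 behaviours.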
With `O=c1[nH]c2ccccc2n1C1CCN(CCCC(c2ccc(F)cc2)c2ccc(F)cc2)CC1` [Pimozide] the “activity during first hour” value was -12.5.
In the case of `C=CCN1C[C@H](C(=O)N(CCCN(C)C)C(=O)NCC)C[C@@H]2c3cccc4[nH]cc(c34)C[C@H]21` [Cabergoline], the “activity during first hour” value is reported as -9.57.
In the case of `COc1ccc(C(CN(C)C)C2(O)CCCCC2)cc1` (configuration not stated) [Venlafaxine hydrochloride], the “activity during first hour” value is reported as -22.5.
`C=C1C[C@@H]2[C@H](CC[C@]3(C)C(=O)CC[C@@H]23)[C@@]2(C)C=CC(=O)C=C12` [Exemestane] was tested, and the “activity during first hour” value was -19.6.
`CC(C)C[C@H]1C(=O)N2CCC[C@H]2[C@]2(O)O[C@](NC(=O)[C@@H]3C=C4c5cccc6[nH]c(Br)c(c56)C[C@H]4N(C)C3)(C(C)C)C(=O)N12` [Bromocriptine mesylate] was tested, and the “activity during first hour” value was 15.2.
With `Cc1cccc([C@H](C)c2c[nH]cn2)c1C` [Dexmedetomidine hydrochloride] the “activity during first hour” value was -27.8.
`N[C@@H]1C[C@H]1c1ccccc1` [Tranylcypromine hydrochloride] was tested, and the “activity during first hour” value was -14.1.
`CC[C@@H](C(N)=O)N1CCCC1=O` [Levetiracetam] was tested, and the “activity during first hour” value was 7.99.
With `CCN(C)C(=O)Oc1cccc([C@H](C)N(C)C)c1` [Rivastigmine tartrate] the “activity during first hour” value was 6.97.
For `CN1C[C@H](C(=O)N[C@]2(C)O[C@@]3(O)[C@@H]4CCCN4C(=O)[C@H](Cc4ccccc4)N3C2=O)C[C@@H]2c3cccc4[nH]cc(c34)C[C@H]21` [Dihydroergotamine mesylate], the “activity during first hour” value was 4.7.
For `CC(O)(CS(=O)(=O)c1ccc(F)cc1)C(=O)Nc1ccc(C#N)c(C(F)(F)F)c1` (configuration not stated) [Bicalutamide], the “activity during first hour” value was 4.47.
`COc1cc2c(cc1OC)C1CC(=O)C(CC(C)C)CN1CC2` (configuration not stated) [Tetrabenazine] was tested, and the “activity during first hour” value was 3.91.
